About 79,000 compounds went through this panel and 15% of them were active in at least one assay; those are over-represented in the sample as a whole. Values without a mark were called inactive. Active and inactive are the calls of the source. No stated cut-off is given here; in the data, active means growth inhibition above about 70%; inactive means the rest. Where a SMILES comes first, the peptide text is derived from it. The star is where a group is joined. Cbz = O=C(OCc1ccccc1)*; CH2Cl = ClC*
Columns and labels:
[1] = NCI Yeast Anticancer Drug Screen. Data for the rad50 strain (AID 155);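 further: 0% = growth of vehicle-only cultures of the same strain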; details: S. cerevisiae rad50 strain growth inhibition, stronger effect = higher value
In short: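 Readout: growth inhibition relative to vehicle-treated cultures. Compound exposure was carried out in a genetically defined yeast strain deficient in DNA damage repair.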

[2] = NCI Yeast Anticancer Drug Screen. Data for the mec2-1 strain (AID 157); details: S. cerevisiae mec2-1 strain, stronger effect = higher value
In short: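 Readout is yeast growth inhibition, normalised to vehicle-treated controls, in the mec2-1 strain exposed to compound.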

[3] = NCI Yeast Anticancer Drug Screen. Data for the sgs1 mgt1 strain (AID 161);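 further: 0% = growth of cultures given vehicle only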; details: S. cerevisiae sgs1 mgt1 strain, stronger effect = higher value
In short: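 Growth of a repair-deficient yeast mutant was monitored after compound treatment and expressed as inhibition relative to vehicle-treated cultures.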

[4] = NCI Yeast Anticancer Drug Screen. Data for the cln2 rad14 strain (AID 165);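 further: 0% = growth equal to vehicle treated cultures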; details: S. cerevisiae cln2 rad14 strain, stronger effect = higher value
In short: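 Relative to vehicle controls, growth inhibition of compound-treated cln2 rad14 yeast was recorded.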

[5] = NCI Yeast Anticancer Drug Screen. Data for the bub3 strain (AID 167); details: S. cerevisiae bub3 mutant strain, stronger effect = higher value
In short: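 Readout: yeast growth inhibition, expressed relative to vehicle-only wells. The test organism is a mutant strain from a panel with lesions in DNA repair or checkpoint genes.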

[6] = NCI Yeast Anticancer Drug Screen. Data for the mlh1 rad18 strain (AID 175); details: S. cerevisiae mlh1 rad18 strain growth inhibition, stronger effect = higher value
In short: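 Test agents were incubated with a yeast strain of defined genotype (DNA damage repair defect). Inhibition of growth was derived by comparison with vehicle-exposed cultures.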

[7] = at 5.0 µM (retest, dose inferred, filed as 0.5)
[8] = at 50.0 µM (retest, dose inferred, filed as 5.0)

SMILES | growth inhibition [1, 7] [%] | growth inhibition [1, 8] | growth inhibition ([1]; at 50.0 µM) | growth inhibition [2, 7] [%] | growth inhibition [2, 8] | growth inhibition ([2]; at 50.0 µM) | growth inhibition [3, 7] [%] | growth inhibition [3, 8] | growth inhibition ([3]; at 50.0 µM) | growth inhibition [4, 7] [%] | growth inhibition [4, 8] | growth inhibition ([4]; at 50.0 µM) | growth inhibition [5, 7] [%] | growth inhibition [5, 8] | growth inhibition ([5]; at 50.0 µM) | growth inhibition [6, 7] [%] | growth inhibition [6, 8] | growth inhibition ([6]; at 50.0 µM)
FC(F)(F)c1nc2cc(SSc3cc4nc(C(F)(F)F)[nH]c4cc3Cl)c(Cl)cc2[nH]1 | 1 | 51% | 97.5% (active) | -1 | 85% (active) | 93.2% (active) | 0 | 87% (active) | 95% (active) | -6 | 91% (active) | 65.8% | -18 | 61% | 97% (active) | -12 | 97% (active) | 97.7% (active)
CC(=O)c1c(O)c(C)c(O)c2c1OC1=CC(=O)c3c(C)noc3C12C (configuration not stated) | -1 | 10% | 24.9% | -3 | 7% | 26.1% | -2 | 10% | -2.55% | 10 | 16% | 25.3% | -9 | 1% | 12.8% | -1 | 10% | 54.1%
CCC(Cl)COP(=O)(OCC(Cl)CC)OC(c1ccc(Cl)c(Cl)c1)P(=O)(OCC(Cl)CC)OCC(Cl)CC (configuration not stated) | 8 | 23% | 55% | 14 | 11% | 91.2% (active) | -1 | 7% | 93% (active) | -10 | 1% | 76.2% (active) | -3 | 9% | 55.6% | 7 | 37% | 85.7% (active)
Cn1c(=NCCc2ccccc2)oc2ccc(Cl)cc21 | -6 | 17% | 6.15% | -7 | 9% | 1.7% | -7 | 29% | 30.3% | -4 | 16% | 73% (active) | 4 | 33% | 18.6% | -3 | 25% | 18.6%
CCOC(=O)c1[nH]cnc1/N=N/c1nc(O)c(C#N)[nH]1 | 8 | 98% (active) | -5.65% | 3 | 99% (active) | 9.8% | -13 | 99% (active) | 6% | 6 | 99% (active) | 0.85% | -4 | 99% (active) | 1.55% | -6 | 99% (active) | -1.95%
O=C(O)NCc1ccccc1 (tested in a mixture with another compound) | 11 | 94% (active) | 94% (active) | -12 | 40% | 14.8% | -5 | 74% (active) | 36.1% | 5 | 98% (active) | 60% | 23 | 98% (active) | 87.5% (active) | 3 | 80% (active) | 88% (active)
CCCCCCCCCCCCCCCC(=O)N1CCOCC1 | -4 | 94% (active) | 31.4% | -5 | 97% (active) | 31.8% | -4 | 98% (active) | -13.7% | 1 | 62% | -64.8% | -8 | 98% (active) | 21.2% | 17 | 93% (active) | 28.1%
CC(C)CC(NC(=O)OCc1ccccc1)C(=O)NC(Cc1ccccc1)C(=O)CCl (stereo not drawn) (Cbz-Leu-Phe-CH2Cl; configuration not given here) | 43 | 62% | 28.9% | 48 | 86% (active) | 58.5% | 27 | 46% | 53.8% | 16 | 52% | -8.15% | 51 | 77% (active) | 87.5% (active) | 46 | 74% (active) | 54.9%
CCOC(=O)c1ccccc1NC(OCC)C(=O)c1ccccc1 (configuration not stated) (tested in a mixture with another compound) | -5 | 70% (active) | 75% (active) | 5 | 22% | 63.9% | 1 | 69% | 90.8% (active) | -3 | 12% | 16.2% | -5 | 71% (active) | 70% (active) | 0 | 81% (active) | 90.7% (active)
